This is an account of results in PubChem BioAssay AID1259318 (Sanford-Burnham Center for Chemical Genomics, 2017).

The whole screen tested about 370,000 compounds, of which about 3,000 (0.81%) were called active.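 The calls were made as follows: active = activity above about 14% (limit read from the data; passing the limit was not always enough); inactive = the rest.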 Shown is part of a subset that was picked to be rich in actives.

The target in the assay is Nuclear receptor subfamily 1 group D member 1 (Homo sapiens) (UniProt P20393). Put plainly: modulators of Rev-erb alpha DNA binding, primary screen, biochemical, FITC-DNA, fluorescence polarization, uHTS (AID 1259318).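 Also: 0% = DMSO wells with 35 nM protein and 100% = DMSO wells with 750 nM protein.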 Particulars: Rev-erbα–FITC-DNA binding, 90 min, at 10 µM, stronger effect = higher value. On the technique in general: Polarisation of emitted light reports the rotation of a fluorescent probe.
Nuclear receptor subfamily 1 group D member 1 (Homo sapiens), sequence (P20393 whole entry, looked up): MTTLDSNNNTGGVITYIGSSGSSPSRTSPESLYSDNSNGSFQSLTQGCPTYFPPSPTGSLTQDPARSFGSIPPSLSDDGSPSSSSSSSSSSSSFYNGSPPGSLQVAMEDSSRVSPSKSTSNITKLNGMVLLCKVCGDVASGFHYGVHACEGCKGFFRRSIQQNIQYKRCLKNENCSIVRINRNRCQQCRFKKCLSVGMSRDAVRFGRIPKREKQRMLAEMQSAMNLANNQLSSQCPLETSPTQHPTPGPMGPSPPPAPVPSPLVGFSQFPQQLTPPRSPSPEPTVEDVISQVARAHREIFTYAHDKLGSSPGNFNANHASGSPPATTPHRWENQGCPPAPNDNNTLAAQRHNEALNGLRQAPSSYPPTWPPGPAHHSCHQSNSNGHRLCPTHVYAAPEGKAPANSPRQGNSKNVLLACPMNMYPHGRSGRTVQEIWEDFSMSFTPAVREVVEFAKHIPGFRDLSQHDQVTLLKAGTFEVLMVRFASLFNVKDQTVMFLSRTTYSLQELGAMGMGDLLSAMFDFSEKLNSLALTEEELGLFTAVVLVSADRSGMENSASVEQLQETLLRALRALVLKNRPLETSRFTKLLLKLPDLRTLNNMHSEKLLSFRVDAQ
In the case of `Cc1ccc(CNC(=O)CC(NC(=O)c2ccccc2)c2ccccc2)cc1` (stereo not given), the activity is -3.7% (inactive).
The same measure for `Cc1cc(C(F)(F)F)nc(SCC(=O)Nc2nccs2)n1`: -6.74% (inactive); for `N#Cc1c(N)nc2c3c(sc(=N)c2c1N)NC(=O)CC3c1ccccc1Cl` (stereo not given): 31.7% (active); for `Cc1cc(C)c(C(=O)CSc2nc(C)cc(=O)[nH]2)c(C)c1`: -1.57% (inactive).
On to `Cc1nn(C)cc1N1C(=O)c2cccc3c(N)ccc(c23)C1=O`, for which the activity was 153% (active).
For `COC(=O)[C@]1(C)N[C@H](CN(C)C(=O)c2ccc(C(C)(C)C)cc2)[C@@H]2C(=O)N(C)C(=O)[C@@H]21` the value was -0.45% (inactive); for `COc1ccc(CNC(=O)CCC(=O)Nc2nnc(C(C)C)s2)cc1`, -2.06% (inactive); for `CCOC(=O)c1nnn(-c2nonc2OC)c1-c1ccccc1`, -1.38% (inactive).
As to `Cc1ccc(-c2nc3c(Cl)cc(C(F)(F)F)cn3c2Cc2cccc(Cl)c2)cc1`, the activity is -1.02% (inactive).
The same measure for `COc1ccccc1N1CCN(CC(=O)Nc2ccnn2C2CCCC2)CC1`: 15.8% (active); for `COc1cc(C(=O)N2CCOCC2)cc(OC)c1OC`: -1.7% (inactive).
The same measure for `CCOc1ccccc1N1CCN(C(=S)Nc2ccc(S(N)(=O)=O)cc2)CC1`: -6.97% (inactive); for `CCOC(=O)c1ccc(NC(=O)c2c(NCc3ccccc3)[nH]c(=O)[nH]c2=O)cc1`: 19.9% (active).
On to `Cc1nn(CCOc2ccc(Br)cc2)c(C)c1[N+](=O)[O-]`, for which the activity was 3.89% (inactive).
For `C/C(=N\NC(=O)c1cc2c(s1)CCC(C)C2)c1cccnc1` (stereo not given) the value was -5.04% (inactive).
With `CCCCN(CCCC)CCNC(=O)CN1C(=O)COc2ccc(S(=O)(=O)N3CCOCC3)cc21`, the activity was 2.87% (inactive).
For `NC(=O)c1ncn([C@@H]2O[C@H](C(=O)O)[C@@H](O)[C@H]2O)n1` the value was -0.1% (inactive); for `CCN(CC)C(=O)CSc1nnc(-c2cnccn2)n1-c1ccc(C)cc1`, 5.46% (inactive).
For `CCOC(=O)C1=C(c2ccccc2)O/C(=C(/C(=O)OC)C(F)(F)F)S1` the value was 23.2% (active); for `COc1ccc(CCNC(=O)CSc2nc3c([nH]2)c(=O)n(C)c(=O)n3C)cc1`, -0.29% (inactive).
The same measure for `C/C(=N\NC(N)=S)c1ccncc1`: 0.98% (inactive).
Turning to `CCN1C(=O)/C(=C\N2CCOCC2)SC1=S`, the activity was 2.02% (inactive).
The same measure for `Cc1cc(Br)cn2c(Cc3cccc(F)c3)c(-c3cccc(Br)c3)nc12`: 8.77% (inactive).
For `CCOC(=O)N1CCN(c2cc(C)c([N+](=O)[O-])cc2F)CC1` the value was -1.95% (inactive).
`COc1ccc(-c2csc(NC(=O)c3ccc(N4C(=O)CCC4=O)cc3)n2)cc1OC`: the activity was 19.3% (active).
Turning to `COc1ccc(CNC(=O)c2nnn(CC(=O)Nc3cc(C)cc(C)c3)c2N)cc1`, the activity is 33.3% (active).
`CC(=O)c1cc(C#N)c(SCC(=O)Nc2nccs2)nc1C`: the activity is 30.9% (active).
For `Cc1ccc(C)c2c1cc(C)c1nnc(SCC(=O)Nc3cccc(C(=O)O)c3)n12` the value was -2.26% (inactive); for `CC1CN(C(=O)c2ccc3c(c2)OCO3)OC(c2ccccc2)O1` (stereo not given), 8.07% (inactive); for `CSc1ccc(Cl)c(C(=O)OCC(=O)N2CC(C)OC(C)C2)c1` (stereo not given), -1.82% (inactive).
For `Cc1nc2nc(SCC(=O)c3ccccc3)[nH]c2cc1Br` the value was 34.1% (active); for `O=C(CSc1ccc(-c2ccc(F)cc2)nn1)Nc1ccc2c(c1)OCCO2`, -5.86% (inactive).
Take `COC(=O)[C@]12C[C@H](CC(=O)NCc3ccccc3)C(=O)N(CCC3=CCCCC3)C1=C[C@H](C(C)C)O[C@@H]2C1CC1`: the activity was -4.75% (inactive).
With `COc1cccc(N2CCN(CC(=O)Nc3ccnn3C3CCCC3)CC2)c1`, the activity is 5.07% (inactive).
For `CC1(Cc2cccc(C#N)c2)C(=O)Nc2ccc(-c3cccc(C(F)(F)F)c3)cc21` (stereo not given) the value was 0.78% (inactive).
For `Cc1c[nH]c2cccc(-c3ccc(Cl)cc3)c12` the value was 4.69% (inactive); for `CSc1ncnc2c1ncn2CC(=O)C1CCC2C3CCC4=CC(=O)CCC4(C)C3CCC12C` (stereo not given), -3.58% (inactive); for `CCOc1cccc(C(=O)Nc2cnn(Cc3ccccc3)c2)c1`, -1.52% (inactive).
For `O=C(c1cccc(Br)c1)N1CCN(C2=NS(=O)(=O)c3ccccc32)CC1` the value was 1% (inactive); for `COC(=O)Cn1c(=NC(=O)CSCC(=O)Nc2cc(C)on2)sc2ccccc21`, 3.13% (inactive).
Consider `Cc1cccc(NC(=O)c2cc(S(=O)(=O)N3CCC4(CC3)OCCO4)ccc2F)c1`, for which the activity is -2.46% (inactive).
The same measure for `Cc1cccc(NC(=O)CCn2c(=O)oc3ccccc32)c1`: 4.67% (inactive); for `COc1ccc(-c2c(C)cc3oc(=O)cc(-c4ccccc4)c3c2C)cc1C=O`: 18.5% (active).
For `CS(=O)(=O)c1ccc(Cl)c(NC(=O)COC(=O)c2ncc(Cl)c(Cl)c2Cl)c1` the value was -0.27% (inactive).
For `O=C(NCc1ccc2c(c1)OCO2)c1c(O)nc2sccn2c1=O` the value was -1.37% (inactive); for `COc1ccccc1OCCNCC(O)COc1cccc2[nH]c3ccccc3c12` (stereo not given), 0.09% (inactive); for `COc1ccccc1NC(=O)c1c(Br)cnn1C`, 2.04% (inactive).
For `O=C(COC(=O)Cn1cnc2ccccc21)Nc1cccc2c1C(=O)c1ccccc1C2=O`, the activity was -19.3% (inactive).
For `Cc1ccc(CS(=O)(=O)CCC(=O)NCc2ccc(F)cc2)cc1` the value was -2.15% (inactive).
The same measure for `Cc1ccc(C(=O)NC(C)C(c2cccs2)N2CCOCC2)cc1C` (stereo not given): -7% (inactive); for `CCOc1cc(-c2cc(-c3ccc(OC)cc3)nc(N)c2C#N)ccc1O`: 31.7% (active).
The same measure for `CC1(C)NC(=O)N(CC(=O)Nc2cc(C(F)(F)F)cc(C(F)(F)F)c2)C1=O`: 3.72% (inactive).
Turning to `CN(C(=O)COc1ncnc2c1cnn2-c1ccccc1)C1CCCCC1`, the activity was 1.94% (inactive).
For `O=S1(=O)c2ccc(N3CCN(Cc4ccccc4F)CC3)cc2Oc2ccccc2CN1Cc1cn(Cc2ccc(Cl)cc2)nn1` the value was -0.02% (inactive); for `Cc1ccc(NC(=O)Nc2cc(C)nn2-c2ccccc2)cc1`, -3.54% (inactive).
The same measure for `CN(C)S(=O)(=O)c1ccc(N2CCCC2)c(C(=O)Nc2ccc(Br)cc2F)c1`: 23.1% (active); for `N#Cc1cccc(NC(=O)COC(=O)c2ccccc2C(=O)c2ccc(Cl)c([N+](=O)[O-])c2)c1`: 3.08% (inactive); for `Cc1ccc(S(=O)(=O)c2nnn3c2nc(N2CCN(c4ccccn4)CC2)c2ccccc23)cc1`: 87.8% (active).
The same measure for `Cc1cc(/C=C(/C#N)C(=O)Nc2ccc(Cl)cc2)c(C)n1-c1cccnc1`: 23.3% (active); for `CCc1c(C)nc2c(-c3ccccc3)c(C)nn2c1Nc1ccc(NC(C)=O)cc1`: -3.83% (inactive); for `CCCNC(=S)NC1CC2CCCC(C1)N2CC(C)C` (stereo not given): 1.93% (inactive).
Take `O=C1CC(C(=O)O)NC(=S)N1` (stereo not given): the activity was -0.01% (inactive).
The same measure for `CC1CCCC(NC(=O)CSc2nccn2C)C1C` (stereo not given): -3.46% (inactive).
The same measure for `CC(=O)c1c(N)n(C)c(=O)n(C)c1=O`: 5.4% (inactive); for `CCCn1c(SCC(=O)c2ccc3c(c2)OCCO3)nnc1C(C)C`: -3.34% (inactive).
For the compound `Cc1ccc(NC(=O)c2cc(C)nn2-c2ccccc2)c(C)c1`, the activity was 2.36% (inactive).
For `COc1ccc(O)c(C(=O)c2cnc3c(c2)c(-c2ccc(F)cc2)c(C#N)c(=O)n3C)c1`, the activity is -4.88% (inactive).
The same measure for `CCc1ccc2c(c1)cc(CN(C(=S)Nc1ccccc1Cl)C1CC1)c1nnnn12`: 18.7% (active); for `COc1ccccc1C(=O)Oc1ccc(N2C(=O)CCC2=O)cc1`: -3.5% (inactive); for `CC(NCc1ccco1)C(=O)N1CCCCC1` (stereo not given): -4.97% (inactive).
For `Clc1ccc2nc(CSc3ccccc3)cn2c1` the value was 6.58% (inactive).
As to `CCCCC(=O)N[C@@H]1CC[C@@]23CCCN2C(=O)CCC[C@H]3[C@H]1C`, the activity is 1.41% (inactive).
The same measure for `COc1ccc(NC(=O)CSc2ncnc3[nH]ncc23)cc1`: -0.29% (inactive).
For `C[C@H]1CCC/C=C/C(=O)c2c(O)cc(O)cc2CC(=O)O1` the value was -5.09% (inactive).
The same measure for `CCOc1ccc2cc(C#N)c(SCC(=O)OC)nc2c1`: 116% (active); for `C[C@@H]1CN([C@@H](C)CO)S(=O)(=O)c2ccc(C#Cc3cccc(F)c3)cc2O[C@H]1CN(C)S(=O)(=O)c1cn(C)cn1`: 4.67% (inactive); for `Cc1c(C=O)c2ccccn2c1C(=O)c1ccncc1`: -1.4% (inactive).
Turning to `CON(C)S(=O)(=O)c1ccc2c(c1)NC(=O)C1CCCN21` (stereo not given), the activity is -3.22% (inactive).
Take `CCc1ccc(S(=O)(=O)Nc2ccc(C)c(NS(C)(=O)=O)c2)cc1`: the activity was -7.94% (inactive).
For `CC(NC(=S)Nc1ccccc1)C(c1cccs1)N1CCOCC1` (stereo not given) the value was 4.26% (inactive).
For `COc1ccc(-c2csc3ncnc(N4CCN(S(=O)(=O)c5cccc(F)c5)CC4)c23)cc1` the value was 3.12% (inactive); for `O=C1CC(c2cccc(F)c2)C2=C(CCCC2=O)N1` (stereo not given), 1.68% (inactive); for `CCOc1cccc(C(=O)Nc2nnc(-c3cccs3)s2)c1`, 23.2% (active).
`Cc1cc(N/C=C\C(=O)c2ccc(Cl)c(Cl)c2)no1`: the activity is 24.8% (active).
The same measure for `CCCC(=O)Nc1ncnc2c1ncn2C1O[C@@H]2COP(=O)(O)O[C@H]2[C@H]1OC(=O)CCC` (stereo not given in full): -3.72% (inactive); for `CN(C(=O)CSc1nnc(-c2n[nH]c3ccccc23)o1)c1ccccc1`: -0.39% (inactive).
The same measure for `O=C(CN1C(=O)COc2ccccc21)Nc1ccc(F)cc1`: -4.74% (inactive).
The same measure for `Cc1ccc(C2=Nc3c(ccc4ccccc34)C(c3ccncc3)=NN2)cc1`: 3.5% (inactive); for `O=C(CSc1nc2ccccc2c(=O)n1CCCO)NC1CC1`: 4.03% (inactive).
`COc1ccc(S(=O)(=O)N2CCCCC2)cc1NC(=O)COc1ccccc1`: the activity was 1.75% (inactive).
